From PubChem BioAssay come the findings set out here.

The target in one experiment is Albumin (Bos taurus) (UniProt P02769). The experiment in a line: compounds binding labelled BSA control protein – biochemical, small-molecule microarray, Alexa647 label, 635/667 nm fluorescence, artefact control for SMM control protein annotation, profiling panel (AID 1118).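 Further: score merges 667 nm emission intensity and signal-to-noise per printed compound spot.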 Particulars: BSA-A647 binding, fluorescence 635 nm, higher = more signal.
Experiment [1] can be described thus: probe aXIP binding to arrayed compounds – biochemical, NeuroSMM set, 635/667 nm fluorescence, primary screen (AID 1119).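 Further: probe is the protein aXip251-270 applied at 1 µg/mL to compound-printed slides; binding of probe to printed compounds measured as 667 nm fluorescence plus signal to noise.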 Particulars: small-molecule microarray, higher = more signal, called active from +8 up or from −8 down.
Experiment [2] can be described thus: probe aNOTCH3 binding on compound microarray – biochemical, small-molecule microarray, 635/667 nm fluorescence, primary screen (AID 1120).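 Further: probe is a biotin-tagged antibody raised against NOTCH3 rather than NOTCH3 protein; score merges spot fluorescence near 667 nm with spot signal to noise.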 Particulars: higher = more signal.
A short description of experiment [3]: probe aNOTCH2 binding on compound microarray – biochemical, small-molecule microarray, 635/667 nm fluorescence, primary screen (AID 1121).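 Further: score merges feature fluorescence read at 667 nm with its signal to noise.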 To be noted: higher = more signal.
Experiment [4] has as its target Carbonic anhydrase 2 (Homo sapiens) (UniProt P00918). In words: compounds binding carbonic anhydrase 2 – biochemical, small-molecule microarray, Alexa647-labelled CAII, profiling panel (AID 1122). Particulars: CAII-A647 binding fluorescence, higher = more signal.
A short description of experiment [5]: COS7 lysate on small-molecule microarray, probe aHis, 635 nm (AID 1123).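 Further: z-score combines 667nm fluorescence intensity with signal-to-noise per printed compound spot.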 To be noted: COS7 cell lysate, fluorescence, higher = more signal.
Experiment [6] is described as follows: probe aLAP1 signal on lysate-treated microarray – cell lysate, small-molecule microarray, COS7 lysate, primary screen (AID 1124).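 Further: lysate comes from COS7 cells expressing LAP1 and is applied at 0.3 µg/mL; score merges spot fluorescence near 667 nm with signal-to-noise over triplicate slides.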 To be noted: probe aLAP1, fluorescence, higher = more signal.
In a further experiment the test system is Sam68 (KHDRBS1). In words: compounds binding KHDRBS1 protein – biochemical, small-molecule microarray, 635 nm fluorescence, primary screen (AID 1125).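 Further: score merges 667 nm channel intensity with signal to noise over triplicate slides.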 Particulars: higher = more signal.
The subject of experiment [7] is Chordin-like protein 2 (CHRDL2). The experiment in a line: compounds binding chordin-like 2 – biochemical, small-molecule microarray, 635 nm fluorescence, primary screen (AID 1126).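 Further: printed compound slides probed with Chrdl2 protein at 4 µg/mL for 1 h at 4 C; score merges 667 nm emission intensity with signal to noise over three replicate slides.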 Particulars: fluorescence 635 nm, higher = more signal.
The target in experiment [8] is Concanavalin-A (Canavalia ensiformis) (UniProt P02866). The experiment in a line: compounds binding concanavalin A lectin – biochemical, small-molecule microarray, Alexa647 label, 635 nm, artefact control for SMM control protein annotation, primary screen (AID 1127).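 Further: z combines 667 nm emission intensity with signal-to-noise across three replicate slides.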 Particulars: ConA-A647 binding fluorescence, higher = more signal.

Molecules are shown by their SMILES. Active and inactive are the calls of the source.

Chain of Albumin (Bos taurus) (P02769 whole entry, looked up): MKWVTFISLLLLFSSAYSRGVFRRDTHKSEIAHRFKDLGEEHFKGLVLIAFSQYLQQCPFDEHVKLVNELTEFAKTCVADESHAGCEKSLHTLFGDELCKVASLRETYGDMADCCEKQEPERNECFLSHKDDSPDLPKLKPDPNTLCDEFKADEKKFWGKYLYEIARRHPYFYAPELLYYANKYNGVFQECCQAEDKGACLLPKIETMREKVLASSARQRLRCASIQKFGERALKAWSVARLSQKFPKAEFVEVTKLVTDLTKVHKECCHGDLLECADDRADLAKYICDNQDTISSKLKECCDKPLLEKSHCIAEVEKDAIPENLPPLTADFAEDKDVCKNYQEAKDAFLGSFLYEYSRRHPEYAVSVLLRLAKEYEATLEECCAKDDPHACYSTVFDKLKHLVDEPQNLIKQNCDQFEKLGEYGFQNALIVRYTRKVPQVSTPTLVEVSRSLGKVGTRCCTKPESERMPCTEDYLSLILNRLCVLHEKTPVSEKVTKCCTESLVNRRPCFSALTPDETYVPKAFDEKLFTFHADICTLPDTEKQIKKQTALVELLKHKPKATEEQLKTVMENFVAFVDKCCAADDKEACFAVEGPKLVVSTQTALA
Chain of Concanavalin-A (Canavalia ensiformis) (P02866 whole entry, looked up): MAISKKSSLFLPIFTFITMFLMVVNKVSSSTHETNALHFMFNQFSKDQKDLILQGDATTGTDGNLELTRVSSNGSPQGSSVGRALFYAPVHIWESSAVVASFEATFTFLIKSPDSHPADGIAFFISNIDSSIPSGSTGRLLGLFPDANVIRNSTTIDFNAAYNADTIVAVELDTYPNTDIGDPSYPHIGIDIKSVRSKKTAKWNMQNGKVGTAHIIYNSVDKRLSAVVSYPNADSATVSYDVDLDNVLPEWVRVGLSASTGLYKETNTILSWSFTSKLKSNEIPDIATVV

As to `O=C(OCc1ccccc1)C1=CCC2c3[nH]c4ccccc4c3C(=O)C1N2S(=O)(=O)c1ccccc1[N+](=O)[O-]` (stereo not given), the composite z-score was found to be 0.994 with Albumin (Bos taurus); 0.6 in experiment [2]; 0.285 in [3]; 0.777 in [4]; 2.61 in [5]; 0.335 in experiment [6]. In addition, the composite z-score in the experiment on Sam68 (KHDRBS1) was 1.06; in [7], -0.328; in [8] it was 0.996. Besides, in [1], the composite Z-score was 0.0421 (inactive).
Regarding `C=C(C)[C@@H]1CC=C(C(O)C2C=CC3C(=O)N(c4ccccc4)C(=O)C3N2Nc2ccccc2)CC1` (stereo not given in full), the composite z-score with Albumin (Bos taurus) is 0.889; in experiment [2], 0.75; in experiment [3], 0.405; in experiment [4], 0.879; in experiment [5], 2.84; in experiment [6] it was 0.736. Moreover, the composite z-score in the experiment with Sam68 (KHDRBS1) stood at 1.3; in experiment [7] it was 0.543; in experiment [8], 1.13. Besides, the composite Z-score in experiment [1] was 0.788 (inactive).
For the molecule `COCCCNC(=O)[C@]1(CCC(=O)OC(C)(C)C)N=C(c2ccc(OCCCO)cc2)O[C@@H]1c1ccccc1CN=[N+]=[N-]`, the composite z-score was 0.839 in the experiment with Albumin (Bos taurus); 0.395 in experiment [2]; -0.0411 in experiment [3]; 0.78 in experiment [4]; 2.03 in experiment [5]; 1.8 in experiment [6]. The composite z-score in the experiment on Sam68 (KHDRBS1) worked out at 1.3; in [7] it was 0.0091; in experiment [8] it was 1.12. Also, in experiment [1], the composite Z-score is 0.0707 (inactive).
For the molecule `C=CCNC(=O)[C@@H]1[C@H]2C(=O)O[C@H](c3ccccc3)[C@H](c3ccccc3)N2[C@H](c2ccc(OCCO)cc2)[C@@]12C(=O)Nc1ccc(C#CCC(C(=O)OC)C(=O)OC)cc12`, the composite z-score with Albumin (Bos taurus) worked out at 0.64; in experiment [2], 0.277; in experiment [3], 0.0302; in [4], 0.641; in experiment [5], 2; in experiment [6], 0.978. Also, the figures for the composite z-score (with Sam68 (KHDRBS1); in [7]; in experiment [8]) were 1.29, 0.392 and 1.16, respectively. The composite Z-score in [1] is 0.788 (inactive).
On to `Cc1ccc([C@@H]2C[C@@H](Sc3ccccc3)[C@H](C(=O)O)CN2S(=O)(=O)c2ccc(C)cc2)cc1`, for which the composite z-score amounted to 0.26 with Albumin (Bos taurus); 0.171 in [2]; 0.0019 in experiment [3]; 0.726 in experiment [4]; 2.89 in experiment [5]; 0.986 in experiment [6]. Also, the figures for the composite z-score (in the experiment with Sam68 (KHDRBS1); in [7]; in experiment [8]) were 1.29, -0.144 and 1.03, respectively. In experiment [1], the composite Z-score is -0.571 (inactive).
With `C[N+](C)(C)CCCCNC(=O)[C@H]1C[C@H]2C(=O)N3CCC[C@H]3C(=O)N2[C@H]1c1cccc(OCCO)c1`, the composite z-score in the experiment with Albumin (Bos taurus) was -1.75; in experiment [2], -0.0663; in [3] it was -0.0942; in experiment [4] it was 0.73; in [5], 0.647; in experiment [6], 0.815. Besides, the figures for the composite z-score (with Sam68 (KHDRBS1); in experiment [7]; in experiment [8]) were -0.531, 1.3 and -0.303, respectively. For the same molecule, in [1], the composite Z-score is -0.166 (inactive).
In the case of `C=CCC(OC(C)=O)[C@@H]1[C@@H](N(Cc2ccc(-c3ccccc3)cc2)C(=O)Cc2ccc(OC)cc2)c2cc(OCCCO)ccc2N1C(=O)Cc1ccc2ccccc2c1` (stereo not given in full), the composite z-score with Albumin (Bos taurus) was 0.0549; in [2] it was -0.0841; in experiment [3] it was -0.112; in experiment [4], 0.064; in [5], 0.49; in experiment [6], -0.149. The composite z-score in the experiment with Sam68 (KHDRBS1) is -0.493; in [7], -0.0169; in experiment [8], -1.7. The composite Z-score in experiment [1] was 0.142 (inactive).
In the case of `CCCC[C@H]1OB(O)C[C@H]2C1=C(COC)C[C@H]1C(=O)N(C)C(=O)[C@H]12`, the composite z-score with Albumin (Bos taurus) was -0.126; in experiment [2], -0.0328; in experiment [3] it was -0.201; in experiment [4] it was 0.39; in experiment [5], 0.502; in [6], 0.0459. In addition, the composite z-score in the experiment on Sam68 (KHDRBS1) was 0.462; in [7], 0.245; in [8] it was 0.744. The composite Z-score in [1] is -0.618 (inactive).
Regarding `COc1ccc(CCNC(=O)[C@@H]2c3ccccc3C(=O)N(Cc3ccccc3Cl)[C@H]2c2ccc(CO)cc2)cc1`, the composite z-score with Albumin (Bos taurus) is 0.0645; in experiment [2] it was -0.0647; in experiment [3] it was -0.0712; in [4], 0.363; in experiment [5] it was 1.47; in [6] it was 0.0463. The composite z-score in the experiment on Sam68 (KHDRBS1) is 0.579; in experiment [7], -0.014; in experiment [8] it was 0.207. The composite Z-score in experiment [1] is -0.145 (inactive).
Regarding `COc1ccc(CCNC(=O)[C@@]2(C)c3ccccc3C(=O)N(C(C)C)[C@H]2c2ccc(CO)cc2)cc1`, the composite z-score with Albumin (Bos taurus) is 0.252; in experiment [2] it was -0.0074; in experiment [3], -0.151; in experiment [4] it was 0.578; in experiment [5], 0.216; in experiment [6] it was 0.591. For the same molecule, the composite z-score in the experiment with Sam68 (KHDRBS1) is -0.38; in experiment [7], 0.397; in experiment [8] it was 0.613. Also, the composite Z-score in experiment [1] is 0.768 (inactive).
Take `COc1ccccc1CN1C(=O)c2ccccc2[C@@H](C(=O)NC2CC2)[C@@H]1c1ccc(CO)cc1`: the composite z-score was -1.07 in the experiment with Albumin (Bos taurus); 0.0522 in experiment [2]; -0.0449 in experiment [3]; 0.602 in experiment [4]; 1.05 in experiment [5]; 0.849 in [6]. The composite z-score turned out to be 1.31 in the experiment on Sam68 (KHDRBS1), 0.837 in [7] and 1.14 in experiment [8]. Moreover, the composite Z-score in experiment [1] is 0.0824 (inactive).
Regarding `CC1CC/C=C\[C@H]2OC34C=CCN(C(C)(C)C)C(=O)[C@H]3N(C(C)CO)C(=O)[C@@H]4C2C(=O)O1` (stereo not given in full), the composite z-score was -0.92 in the experiment with Albumin (Bos taurus); -0.122 in [2]; -0.13 in [3]; 0.4 in experiment [4]; -0.187 in experiment [5]; 0.199 in experiment [6]. The composite z-score in the experiment on Sam68 (KHDRBS1) was -1.47; in experiment [7], -0.454; in experiment [8], -2.17. For the same molecule, the composite Z-score in [1] was -0.0245 (inactive).
Turning to `O=C(c1ccccc1)N1C(=O)[C@@]2(Cc3ccccc31)N=C(c1ccc(OCCCO)cc1)O[C@H]2c1ccccc1`, the composite z-score with Albumin (Bos taurus) is -0.85; in experiment [2], 0.33; in experiment [3], 0.14; in experiment [4], 0.575; in experiment [5], 2.41; in experiment [6], 1.22. Moreover, the composite z-score with Sam68 (KHDRBS1) amounted to 1.31; in experiment [7] it was 0.897; in experiment [8], 1.14. Also, in experiment [1], the composite Z-score is 0.718 (inactive).
